# Myc binder: c-Myc (human) binding. calls only. 17,000 compounds, 1.5% hits. small molecule microarray, His-c-Myc binding, anti-His fluorescence. P01106. AID 624141;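 active = spot fluorescence over background with P-value below 7% in all four replicate spots, showing protein binding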;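 also: score is binary with 100 for all four spots passing and 0 otherwise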
# STAT3 SMM: binders of human STAT3; Small molecule microarray, His-STAT3 binding, anti-His fluorescence; P40763; 17,000 compounds, 0.2% hits; AID 624138; calls only;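 active = compounds whose four printed spots each show fluorescence over background unusually high for their array block, chance value under 7%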
# NFkB binder: binds human NF-kappa-B p105 on microarray. calls only. Small molecule microarray, anti-His fluorescence binding. 17,000 compounds, 1.3% hits;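 active = spot fluorescence over background significantly raised, with a chance value under 7% in all four replicate spots of the compound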;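 also: probe protein is his-tagged human p50 processed subunit at 1 µg/ml; raw spot fluorescence signals with no normalization applied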
# p53 mut binder: binders of human mutant p53. small molecule microarray binding, anti-GST fluorescence. calls only. 17,000 compounds, 0.4% hits. AID 624136;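 active = compounds whose four printed spots each glow above background more than chance allows, each with a p-value under 7%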
# * marks the source's active call; other numbers are inactive results; i = inactive; + = active, no number. Sampled rows, rich in hits. Any-hit rate of the full collection: about 2.1%.
SMILES,Myc binder,STAT3 SMM,NFkB binder,p53 mut binder
C[C@H](CO)N1C[C@H](C)[C@H](CN(C)C)OCCCC[C@H](C)Oc2ccc(NC(=O)Nc3cccc4ccccc34)cc2C1=O,i,i,i,i
CCOc1cc(C(=O)O)cc(I)c1OCC(=O)O,+,i,+,i
Cc1noc(C)c1S(=O)(=O)N(C)C[C@H]1OCCCC[C@@H](C)Oc2ccc(NC(=O)NC(C)C)cc2C(=O)N([C@@H](C)CO)C[C@H]1C,+,i,i,i
C[C@@H]1CCCCO[C@@H](CN(C)C(=O)CCC(F)(F)F)[C@H](C)CN([C@@H](C)CO)C(=O)c2cc(NC(=O)Cc3ccccc3)ccc2O1,i,i,i,i
O=C1c2cccc3cccc(c23)C(=O)N1CCCSc1ncn[nH]1,+,i,i,i
C[C@H](CO)N1C[C@H](C)[C@H](CN(C)Cc2ccncc2)OCCCC[C@H](C)Oc2ccc(NC(=O)Nc3ccccc3)cc2C1=O,i,+,i,+
COc1cccc(C2CC(=O)NC(SCC(=O)Nc3ccccc3Cl)=C2C#N)c1OC (configuration not stated),i,i,i,i
C[C@@H]1CN([C@@H](C)CO)C(=O)Cc2cc(NC(=O)Nc3cccc4ccccc34)ccc2O[C@@H]1CN(C)Cc1ccc(C(=O)O)cc1,i,i,i,i
CC1=C(C)CC(C(=O)Nc2cccc3ccccc23)C(C(=O)O)C1 (configuration not stated),i,i,i,i
C=CCOC(=O)[C@H]1[C@@H]2C(=O)O[C@@H](c3ccccc3)[C@@H](c3ccccc3)N2[C@@H](c2ccc(OCCOC(=O)[C@H]3C[C@H]4C(=O)N5CCC[C@H]5C(=O)N4[C@H]3c3ccc(O)cc3)cc2)[C@]12C(=O)Nc1ccccc12,i,i,+,i
O=C1O[C@H](c2ccccc2)[C@H](c2ccccc2)N2[C@H]1[C@@H](C(=O)N1CCN(c3ncccn3)CC1)[C@]1(C(=O)Nc3ccc(C#CC4=CCCCC4)cc31)[C@H]2c1ccccc1OCCO,i,i,i,i
COc1cc(Cc2nccc3cc(OC)c(OC)cc23)c(NC(=O)c2cccs2)cc1OC,i,i,i,i
C[C@@H]1CN([C@H](C)CO)C(=O)c2cc(NC(=O)NC3CCCCC3)ccc2O[C@@H]1CN(C)C(=O)NC1CCCCC1,i,i,i,i
O=C(O)CCCC(=O)Nc1ccc(Br)cc1C(=O)O,+,i,+,i
C=CC[C@@]12N=C(c3ccc(OCCCO)cc3)O[C@@H]1c1ccccc1CN(Cc1ccccc1)C2=O,i,i,i,i
C[C@@H]1O[C@@H](O[C@H]2[C@H](O[C@H]3[C@H](O[C@H]4CC[C@@]5(C)C(CC[C@]6(C)C5CC=C5[C@@H]7CC(C)(C)C[C@@H](O)[C@]7(C)CC[C@]56C)[C@@]4(C)CO)O[C@H](C(=O)O)[C@@H](O)[C@@H]3O)OC[C@H](O)[C@@H]2O)[C@H](O)[C@H](O)[C@H]1O (some centres not stated),+,i,i,+
C[C@H](CO)N1C[C@H](C)[C@H](CN(C)C(=O)CCC(F)(F)F)OCCCC[C@H](C)Oc2ccc(NC(=O)CCC(F)(F)F)cc2C1=O,+,i,+,i
C[C@@H]1CN([C@H](C)CO)C(=O)c2cc(NC(=O)Nc3ccc4c(c3)OCO4)ccc2O[C@@H]1CN(C)CC1CCCCC1,i,i,i,+
OCCSc1nnc(-c2ccccc2O)n1-c1ccccc1,i,i,i,i
CCCN(C)C[C@H]1OCCCC[C@@H](C)Oc2ccc(NS(=O)(=O)c3ccc(OC)cc3)cc2C(=O)N([C@@H](C)CO)C[C@H]1C,+,i,i,+
C[C@@H]1CCCCO[C@@H](CN(C)Cc2ccc(C(F)(F)F)cc2)[C@@H](C)CN([C@H](C)CO)C(=O)c2cc(NC(=O)C3CCCCC3)ccc2O1,i,i,i,i
COC(=O)C(CC#Cc1ccc2c(c1)[C@]1(C(=O)N2)[C@H](C(=O)N2CCc3cc(OC)c(OC)cc3C2)[C@H]2C(=O)O[C@H](c3ccccc3)[C@H](c3ccccc3)N2[C@@H]1c1ccc(OCCO)cc1)C(=O)OC,i,i,i,i
Cc1ccc(S(=O)(=O)NC(=O)COc2cccc3ccccc23)c(C)c1,+,i,i,i
C[C@@H]1CCCCO[C@@H](CN(C)C(=O)Nc2cccc3ccccc23)[C@H](C)CN([C@H](C)CO)C(=O)c2cc(NC(=O)Nc3ccc(F)cc3)ccc2O1,+,i,+,i

# Assay outcomes from PubChem BioAssay.
